Screens deposited in PubChem BioAssay by National Center for Advancing Translational Sciences (NCATS).
This is a sample that favours compounds with a hit; in the whole collection about 7.9% have one here.
KB-3-1 tox – KB-3-1 parental cell cytotoxicity; KB-3-1 viability, CellTiter-Glo ATP luminescence, 72 h; 400,000 tested, 1.4% active; AID 1347075; Potency, µM (top dose mostly 46.1 µM), most hits filed as cytotoxic; note: % is set by controls: 0 for no effect and ±100 for the full control effect; nearly all actives have a fitted effect of over 60% in size
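KB-3-1 parental drug-naive adenocarcinoma cells in DMEM/10% FBS, incubated 72 h at 37 C with pin-transferred compounds across a concentration series. Viability by CellTiter-Glo luminescence; concentration-response curves fitted after normalization.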
KB-V1 MDR tox – kills drug-selected multidrug resistant KB-V1 cells; Potency, µM (titrated, usually from 46.1 µM), hits mostly cytotoxic; 400,000 tested, 3.4% active; KB-V1 MDR cells viability, CellTiter-Glo, 72 h; AID 1347076; note: % is set by controls: 0 for no effect and ±100 for the full control effect; nearly all actives have a fitted effect of over 60% in size
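Readout: CellTiter-Glo luminescence, 10 min after addition. Cells: KB-V1 MDR subline, 72 h at 37 degrees C with compound. Analysis: corrected, normalized data fitted to concentration-effect curves.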
HT1080 IDH1KD tx – HT-1080 IDH1 knockdown cell toxicity (counter line). HT-1080 IDH1 knockdown viability, ATP luminescence, 48 h. Potency, µM (highest dose often 46.1 µM), for inactives: at the top dose activity, negative = toxicity, actives largely listed as cytotoxic. 360,000 tested, 2% active. AID 686971;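 note: 0% = DMSO wells and -100% = cell-free medium wells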
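Viability of IDH1-knockdown HT-1080 fibrosarcoma cells was assessed by CellTiter-Glo after 48 h at 37 °C with titrated compound; concentration-effect curves were classified by fit quality and response size.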
SW480 rereplic – induces DNA re-replication in SW480 colon adenocarcinoma cells; 340,000 tested, 1.8% active; Potency, µM (series often up to 46.1 µM), inactives show at the top dose re-replication activation, actives largely listed as activators; SW480 DNA re-replication, Hoechst DNA content imaging, 48 h; note: % of control where 0% means no effect; nearly all actives have a fitted effect of over 55% in size
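Treated cells incubate 48 hr (37 C, 5% CO2), are stained 40 min with Hoechst, and nuclear fluorescence is enumerated; a rise in nuclei with high DNA signal marks re-replication.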
MCF10A rerep – induces DNA re-replication in MCF 10a normal breast cells; MCF 10A DNA re-replication, Hoechst nuclear intensity, 48 h; Potency, µM (titrated, usually from 46.1 µM), without a hit: at the highest dose activity, positive = re-replication, usual class: activators; 350,000 tested, 2.9% active; AID 624296; note: % of control where 0% means no effect; nearly all actives have a fitted effect of over 50% in size
HT1080NT lethal – kills 2HG-producing HT-1080-NT fibrosarcoma cells; HT-1080-NT fibrosarcoma viability, CellTiter-Glo ATP luminescence, 48 h; Potency, µM (top dose mostly 46.1 µM), inactives show at the highest dose activity, negative = less viability, hits mostly cytotoxic; 360,000 tested, 1.6% active; AID 686970;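 note: NT is the 2HG producing partner of a matched IDH1 knockdown line; 0% = DMSO-treated cells and -100% = media-only wells without cells; nearly all actives have a fitted effect of over 55% in size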
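Fibrosarcoma NT cells, 750 per well in 5% FBS RPMI, were exposed to compound for 48 hours. Viability: CellTiter-Glo luminescence.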
* marks the source's active call; other numbers are inactive results; i = inactive; ? = inconclusive; · = not tested or not shown; [ ] = remark or other dose. Calls come from the whole dose curve; as a rule, active = well fitted curve in the direction sought with a large enough effect; inconclusive = small, poorly fitted or top-dose-only effect, or another doubt; inactive = no such curve, though single readings can be large; an effect the other way counts as inactive or inconclusive. Potency is the fitted concentration of half-maximal effect.

SMILES	KB-3-1 tox	KB-V1 MDR tox	HT1080 IDH1KD tx	SW480 rereplic	MCF10A rerep	HT1080NT lethal
O=C(CCSc1nnc2scc(-c3ccccc3)n12)Nc1nc(-c2ccccc2)ns1	i	10µM*	13%	-3%	2%	13%
NC(=O)C(F)(F)C12OC3C4C5CC(C6C5C3C61)C42 (configuration not stated)	i	i	2%	?	21µM*	2%
CN(C)S(=O)(=O)c1ccccc1C#N	i	i	14%[9.24 µM]	-6%	19%	1%
Cn1c(SC2=CS(=O)(=O)c3ccccc32)nc2ccccc21	i	i	?	?	?	18µM*
Cc1cc(NC(=O)C2CCCCC2)n(-c2nc3ccccc3[nH]2)n1	?	?	?	2%	?	?
O=C(CSc1nnnn1-c1ccccc1)N1CCc2ccccc2C1	i	15µM*	3%	-4%	21%	5%
CCCCn1c(=O)c2c(O)cc(=O)oc2c2ccccc21	i	4.6µM*	7%	-10%	-5%	1%
Cc1cccc(N2C(S)=C(C#N)C(=O)NC2c2ccco2)c1 (configuration not stated)	i	?	-8%	-1%	?	2%
COc1ccccc1CNc1cc(-c2ccccc2)ccc1OC	i	?	1%	9%	?	11%
Cc1ccc(S(=O)(=O)C(C#N)c2nc3ccccc3nc2N2CC(C)OC(C)C2)cc1C (configuration not stated)	i	i	-20%	?	15µM*	-13%
CCCc1cc(C(=O)NNC(=S)Nc2cccc(C)c2)cs1	i	15µM*	0%	-9%	20%	-6%
CC(=O)c1c2c3c(c(Br)ccc3n(C)c1=O)C(=O)c1ccccc1-2	i	?	15%	-1%	15%	20%
O=C(NC(Cc1ccccc1)C(=O)O)NC12CC3CC(CC(C3)C1)C2 (configuration not stated)	i	i	-4%	-10%	-2%	-2%
Cc1nc(SCc2ccc(OCCC(C)C)cc2)n[nH]1	i	i	-5%	23µM*	13%	-3%
COc1ccc(C2C(=O)N(C3CCCCC3)CC(=O)N2C2CCCC2)cc1 (configuration not stated)	i	2.6µM*	-16%	9%	1%	6%
O=C(O)COc1ccc2c(c1)O/C(=C\c1ccco1)C2=O	i	?	9%	-6%	-1%	4%
Nc1ncnc2c1ncn2C1O[C@H](CO)[C@@H](O)[C@@H]1O (some centres not stated)	i	i	0%	-30%	-23%	-2%
c1cncc(-c2nnc(-c3cccnc3)nn2)c1	i	?	?	?	?	?
COc1cccc2c1O/C(=N\O)C(C(=O)Nc1ccc(C)cc1)C2 (configuration not stated)	4.1µM*	i	15µM*	?	18µM*	?
C=CCOc1ccc(/C=C/C(=O)OCC(=O)NCC(=O)Nc2c(C)cc(C)cc2C)cc1	i	i	-1%	-5%	2%	-3%
CCOC(=O)c1c(C)c(C(=O)NCc2ccccn2)c(C)n1CC	i	16µM*	-1%	?	18%	-14%
COc1ccc(OC)c(C2=Nn3c(nnc3-c3ccncc3)SC2)c1	i	i	-6%	?	-3%	?
Cc1cccc(NC(=O)c2sc3ncnc(N(C)C4CCCCC4)c3c2C)c1C	i	i	·	·	·	·
O=C(C[n+]1cc(-c2ccccc2)n2c1CCC2)N1c2ccccc2Sc2ccccc21	6.5µM*	i	-23%	4%	?	1%
Cc1ccc(CNC(=O)c2ccc3c(c2)N(Cc2cccc(C)c2)C(=O)CS3)cc1	i	i	·	·	·	·
SMILES	KB-3-1 tox	KB-V1 MDR tox	HT1080 IDH1KD tx	SW480 rereplic	MCF10A rerep	HT1080NT lethal
Oc1ccc(C[C@H]2CNCCN2CC2(c3ccccc3)CC2)cc1	i	i	-12%	2%	4%	-1%
Cc1ccc(S(=O)(=O)Nc2ccc(C(=O)N3CCCC3)cc2)cc1	i	?	8%	-7%	-33%	4%
COc1cccc(Nc2nc(C(N)CO)cs2)n1 (configuration not stated)	i	i	-6%	·	·	-13%
O=C(NNC(=S)Nc1cccc(C(F)(F)F)c1)c1ccc(Cl)cc1Cl	?	18µM*	?	?	13µM*	?
OC(CCCN1CCCCC1)(c1ccccc1)c1ccc(C(F)(F)F)cc1 (configuration not stated)	i	i	?	?	21µM*	?
CCN(CC)C(=O)c1ccc(Nc2nnc(C)c3ccccc23)cc1	i	12µM*	-28%	-6%	-3%	-16%
C=CC(=O)Nc1cccc(Oc2ccnc(Nc3ccc(N4CCN(C)CC4)cc3)n2)c1	?	i	-19%	?	18µM*	-24%
Cc1nc(SCc2ccc(Br)cc2)[nH]c(=O)c1C	i	i	?	-5%	7.3µM*	?
Cc1cc(CN2CCN(CC(=O)Nc3cc(C(F)(F)F)ccc3-n3cncn3)CC2)no1	i	23µM*	-2%	-10%	-3%	0%
COc1ccc(-c2cccc(C3CC=CC4C3C(=O)N(Cc3ccccc3)C4c3ccc(C(F)(F)F)cc3)c2)cc1 (configuration not stated)	?	i	-15%	12%[9.22 µM]	?	-3%
CCOC(=O)Cn1c(-c2ccccc2)nc2ccccc2c1=O	i	i	6%	-7%	?	2%
CCCC(=O)OCCNc1cc(Sc2nc3ccccc3[nH]2)c2nonc2c1[N+](=O)[O-]	?	i	?	?	?	21µM*
COc1cccc(NC(=O)CN(C)C(=O)Cc2ccc3c(c2)CCC3)c1	i	15µM*	-7%	-4%	2%	3%
Cc1ccc(-c2cc(C(=O)NN=C3CCCC3)c3ccccc3n2)cc1	i	i	-10%	-4%	1%	-18%
